This is a sample that favours compounds with a hit; in the whole collection about 1.6% have one here.
OPRM1-OPRD1 inv = inverse agonists of MOR-DOR heterodimerization, primary screen, cell-based, luminescence; hit rate 0.21% among 340,000; Mu-type opioid receptor (Homo sapiens) + Delta-type opioid receptor (Homo sapiens), …; inhibition, % at 9.3 µM; AID 504357, 2011; cell-based MOR-DOR heterodimer luminescence, inverse agonism; in the data active = inhibition above about 22%, passing the limit was not always enough;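 note: 0% = cells with DMSO and 100% = wells without cells with DMSO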
HTR5A inv ctr = HTR5A inverse agonists in luminescence cell assay, primary screen, counter-screen for OPRM1-OPRD1 heterodimer inverse agonist project, full-deck HTS; 5-hydroxytryptamine receptor 5A (Homo sapiens), P47898; HTR5A cell line, inverse agonism; inhibition, % at 9.3 µM; hit rate 0.083% among 340,000; AID 504634, 2011; in the data active = inhibition mostly above about 23%, no sharp cut-off; inactive = mostly below about 18%;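 note: 0% = cells with DMSO and 100% = no-cell wells with DMSO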
Target sequence (P47898 whole entry, looked up): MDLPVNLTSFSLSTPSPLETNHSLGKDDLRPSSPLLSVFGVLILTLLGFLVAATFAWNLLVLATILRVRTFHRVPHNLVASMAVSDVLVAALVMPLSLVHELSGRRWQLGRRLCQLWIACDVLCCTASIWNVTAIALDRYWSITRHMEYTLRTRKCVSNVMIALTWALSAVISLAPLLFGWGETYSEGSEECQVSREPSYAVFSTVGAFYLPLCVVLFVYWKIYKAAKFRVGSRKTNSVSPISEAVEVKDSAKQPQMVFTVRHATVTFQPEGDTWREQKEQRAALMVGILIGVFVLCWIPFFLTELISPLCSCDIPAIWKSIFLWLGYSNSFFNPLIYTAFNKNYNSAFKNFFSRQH
PolyA inhibitor = polyadenylation inhibitors in yeast reporter cells, primary screen, luminescence, S. cerevisiae; activity score, % at 12 µM; hit rate 0.02% among 300,000; S. cerevisiae SKY197-pL101 polyadenylation reporter, beta-gal luminescence; efflux-impaired pdr1/pdr3 knockout yeast; score 100 = 6 SD above DMSO;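 active = lowest replicate activity score at least 50, where 100 means six control SD above control mean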;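 note: yeast exposed to compound for 9 h at 30 °C; higher score means more reporter readthrough which indicates perturbed polyadenylation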
HTR5A ag ctr = HTR5A agonists in luminescence cell assay, primary screen, counter-screen for OPRM1-OPRD1 heterodimer agonist project, full-deck HTS. cell-based. activation, % at 9.3 µM. hit rate 0.61% among 340,000. AID 504692, 2011; in the data active = activation mostly above about 9.5%, no sharp cut-off; inactive = mostly below about 7.6%;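 note: 0% = cells with vehicle only and 100% = reference agonist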
OPRM1-OPRD1 ag = agonists of OPRM1-OPRD1 heterodimerization, primary screen, cell-based, luminescence; Mu-type opioid receptor (Homo sapiens) + Delta-type opioid receptor (Homo sapiens), …; cells; activation, % at 9.3 µM; hit rate 0.3% among 340,000; in the data active = activation above about 18%;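 note: 0% = vehicle-treated cells and 100% = reference agonist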
NALP1 inh = NALP1 inflammasome inhibitors in reconstituted yeast, colorimetric, S. cerevisiae, triplicate retest; hit rate 0.61% among 280,000; inhibition, % at 10 µM; AID 2071, 2009; S. cerevisiae NALP1/ASC/caspase-1 growth, X-gal OD620, 72 h; in the data active = inhibition mostly above about 24%, no sharp cut-off; inactive = mostly below about 32%
Starred values were filed as active, the others as inactive; / = no result given.

SMILES	OPRM1-OPRD1 inv	HTR5A inv ctr	PolyA inhibitor	HTR5A ag ctr	OPRM1-OPRD1 ag	NALP1 inh
COc1ccccc1C(c1nnnn1C(C)(C)C)N1CCCc2ccccc21 (stereo unspecified)	-6	-26	3	13*	1	3
CN(CC(=O)Nc1c(Cl)cccc1Cl)C(=O)c1ccc(-n2cncn2)c([N+](=O)[O-])c1	-5	-31	-15	11*	1	/
CCn1cnc2c(cnn2-c2ccccc2)c1=O	8	-6	-5	1	-1	36*
CCCCSc1nnc(CNC(=O)C23CC4CC(CC(C4)C2)C3)n1Cc1ccccc1	-5	-14	3	4	1	25
O=C(CSc1ncn[nH]1)Nc1ccc2c(c1)CCC2	2	-42	6	12*	0	25
O=C1CN=C(Nc2ccccc2Cl)N1c1ccccc1	-1	-16	6	-11	0	34*
N#Cc1nccnc1S(=O)(=O)c1cccs1	/	/	-32	/	/	23*
FC(F)Oc1ccc(/C=N/n2c(Cc3ccc(Br)cc3)n[nH]c2=S)cc1	-56	12	-5	-4	11	-19
CCc1cc(C(=O)c2ccc(OC)cc2)c(NC(=O)CC(C)(C)CC(=O)O)s1	10	-10	-2	1	-2	/
Oc1cccc2c(NC(=S)Nc3ccc(SC(F)F)cc3)cccc12	-36	5	-19	-2	6	26
CCC[C@@H]1CCCO[C@@](C(=O)NCCN2CCOCC2)(C(F)(F)F)C1	15	-18	13	7	-3	/
CC1(C)CC(=O)C2=C(C1)OC(N)=C(C#N)C2c1cn(-c2ccccc2)nc1-c1ccc(F)cc1 (stereo unspecified)	-2	9	7	-3	0	32
N=c1c2c(ncn1Cc1ccco1)Oc1ccc3ccccc3c1C2c1ccccc1 (stereo unspecified)	2	-24	-7	3	0	57*
N=c1c2c(-c3ccccc3)c(-c3ccccc3)n(Cc3ccccc3)c2ncn1CCCn1ccnc1	-13	12	0	-4	2	30*
c1ccc2c(c1)NC1(CCCCCC1)n1c-2nc2ccccc21	15	5	2	7	-3	3
O=C(COC(=O)COc1ccc(Cl)cc1Br)NC1CC1	1	-4	/	1	0	/
CCN(CC)CCN(Cc1cc2cc3c(cc2[nH]c1=O)OCO3)C(=S)NCCCN(C)C	11	-16	-14	4	-2	14
CC(Sc1ccc(Cl)cc1)C(=O)Nc1ccc2c(c1)OCO2 (stereo unspecified)	12	23	9	-4	-2	-4
Cc1ccc(C(=O)C(C)OC(=O)Cn2[nH]c(=O)c3ccccc3c2=O)cc1C (stereo unspecified)	16	-45	-12	12*	-3	2
CC(=O)c1cccc(NC(=O)C2=CN3CCS(=O)(=O)N=C3C=C2)c1	12	-10	/	3	-3	/
c1ccc(CNc2nc(-c3ccccc3)nc3ccccc23)cc1	-16	-19	-20	5	3	10
Cc1nc2cccc(C(=O)NC3CCCCC3)c2o1	7	12	5	-3	-1	32*
COC(=O)c1cccc(NC(=O)CCNC(=O)c2ccc([N+](=O)[O-])cc2)c1	-1	9	3	-1	0	33
C=CCN1/C(=C2/SC(=S)N(C)C2=O)Sc2ccccc21	/	/	-4	/	/	2
CC(=O)Nc1ccc(S(=O)(=O)NN=Cc2ccc(Cl)c(Cl)c2)cc1	30	-46	/	12*	-6	/
COc1ccccc1C(=O)OCC(=O)NC(C)CCc1ccccc1 (stereo unspecified)	19	-46	13	13*	-4	8
N#C/C(=N\Nc1cccc(C(F)(F)F)c1)C(=O)c1ccsc1	5	-18	-27	5	-1	40*
O=C(CSc1nnc(-c2ccc(Cl)cc2)n1-c1ccc(Cl)cc1)N/N=C/c1ccccc1C(=O)O	/	/	-5	/	/	/
CCC1Nc2ncnc(N3CCN(c4ccccc4)CC3)c2N(Cc2ccc(Br)cc2)C1=O (stereo unspecified)	79*	79*	-19	-29	-13	/

High-throughput results from PubChem BioAssay.
